Shiga toxin inh – Shiga toxin inhibition; Vero cells, Shiga toxin protein synthesis inhibition reporter; inhibition, % at 38.7 µM; 290,000 tested, 9.2% active; AID 2315; in the data active = inhibition mostly above about 28%, no sharp cut-off; inactive = mostly below about 43%
Tb PYK inh – blocks Trypanosoma brucei pyruvate kinase | 410,000 tested, 0.12% active | TbPYK enzyme, Kinase-Glo Plus ATP luminescence, 45 min | Potency, µM (highest dose often 76.8 µM), most hits filed as inhibitors; note: nearly all actives have a fitted effect of over 50% in size
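Luminescence from Kinase-Glo Plus, added after a 45-minute room-temperature reaction, served as the end-point read-out. The enzyme and substrate were preincubated with compound before ADP (130 uM final) initiated turnover. Concentration-effect curves came from normalized qHTS data.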
CHX counter – counter-screen for Shiga toxin inhibitors: cycloheximide protein synthesis inhibition | max response, % | 300,000 tested, 12% active | AID 2314 | cell reporter, cycloheximide protein synthesis inhibition counterscreen; in the data active = max response mostly above about 13%, no sharp cut-off; inactive = mostly below about 14%; note: read at 38.3 µM for the half of the compounds with a filed dose
RE007 growth inh – less growth of the S. pombe RE007 Vpr strain. S. pombe RE007 Vpr strain, BacTiter-Glo ATP luminescence, 24 h. AID 651644. 360,000 tested, 0.21% active. Potency, µM (titrated, usually from 92.2 µM), usual class: inhibitors; active = well fitted falling curve with a large enough effect; inconclusive = small, poorly fitted or top-dose-only effect; inactive = no such curve, though single readings can be large or run the other way; note: nearly all actives have a fitted effect of over 50% in size
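Fission yeast RE007 carrying one integrated HIV-1 vpr copy, seeded at OD 0.01 in PMG+AL medium with 23 nL pinned compound. Grown 24 h at 30 degrees; viability read by BacTiter-Glo luminescence after 5 min.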
LmPK inhibitor – LmPK (Leishmania mexicana) enzyme inhibition; Q27686; purified LmPK, Kinase-Glo ATP luminescence, 1 h; Potency, µM (top dose mostly 57.5 µM), most hits filed as inhibitors; 290,000 tested, 0.37% active
Target sequence (Q27686 whole entry, looked up): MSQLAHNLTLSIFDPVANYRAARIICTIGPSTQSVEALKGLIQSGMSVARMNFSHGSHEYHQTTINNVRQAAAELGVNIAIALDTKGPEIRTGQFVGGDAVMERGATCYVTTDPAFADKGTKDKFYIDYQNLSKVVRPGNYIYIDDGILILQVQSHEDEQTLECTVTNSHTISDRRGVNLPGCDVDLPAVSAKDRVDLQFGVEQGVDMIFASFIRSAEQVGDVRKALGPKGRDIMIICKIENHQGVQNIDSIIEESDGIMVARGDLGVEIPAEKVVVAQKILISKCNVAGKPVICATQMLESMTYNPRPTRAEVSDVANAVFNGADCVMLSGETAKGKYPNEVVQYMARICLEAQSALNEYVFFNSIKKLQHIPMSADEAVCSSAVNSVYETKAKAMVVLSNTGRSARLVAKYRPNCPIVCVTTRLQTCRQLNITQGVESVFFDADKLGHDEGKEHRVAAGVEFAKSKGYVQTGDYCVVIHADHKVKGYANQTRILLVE
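Kinase-Glo luminescence read after 1 h RT reaction of 0.1 nM LmPK with 0.5 mM PEP and 0.1 mM ADP. Activity scaled between uninhibited and enzyme-free controls.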
Giardia FBPA inh – Giardia lamblia aldolase inhibition; A8B2U2; AID 2451; 290,000 tested, 0.71% active; purified Giardia FBPA; Potency, µM (series often up to 59.6 µM), actives largely listed as inhibitors; note: nearly all actives have a fitted effect of over 55% in size
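Giardia FBPA (40 nM reagent) was preincubated 10 min at RT with compound (up to 57.5 uM final), then substrate plus GAPDH/TPI/NAD/arsenate coupling system with diaphorase/resazurin was added; resorufin fluorescence (525/598 nm) was read after 20 min.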
Hits are given with their value; n = inactive; u = inconclusive; x = no result shown; + = active, no number; [ ] = another dose, or the depositor's remark. Many of the other results were omitted from the sample, so hits are more common in it than they were. Unless noted, calls come from the whole dose curve; as a rule, active = well fitted curve in the direction sought with a large enough effect; inconclusive = small, poorly fitted or top-dose-only effect, or another doubt; inactive = no such curve, though single readings can be large; an effect the other way counts as inactive or inconclusive.

SMILES	Shiga toxin inh	Tb PYK inh	CHX counter	RE007 growth inh	LmPK inhibitor	Giardia FBPA inh
Cc1[nH]c2ccc(C(=O)NC3CCC(C)CC3)cc2c1C (stereo not given)	58.3	n	26.2	n	n	n
Cc1ccc(C(=O)CSc2nnc(N)s2)c(C)c1	78	n	38	n	n	n
CCCCOc1ccc(-c2nnn(C(C)(C)C(=O)OC)n2)cc1	57	n	32	n	n	n
Cc1ccc(CNC(=O)CN(c2ccc(Cl)cc2Cl)S(=O)(=O)c2ccccc2)cc1	x	n	x	x	x	x
COc1ccc(-c2csc(NC(=O)COC(=O)C3=COCCO3)n2)cc1	n	n	33	n	n	n
CSC1=NSC2=NC(=O)/C(=C\c3coc4ccccc4c3=O)C(=N)N12	n	n	n	28µM	n	n
CCc1nc2ccc(C(=O)NCCN3CCOCC3)cn2c1N(C)Cc1ccc(OC)cc1	x	n	x	n	x	x
O=C(OC(c1ccccc1)c1nccc2ccccc12)c1cccc([N+](=O)[O-])c1 (stereo not given)	n	n	32	n	n	n
Clc1ccc(-c2csc(N3CCSCC3)n2)cc1	114.3	n	34.8	n	n	n
CCN(CC)C(=O)c1cc2c(=O)c3cc(F)ccc3oc2nc1C	64	n	39	n	n	n
O=C(NCc1ccccn1)Nc1cccc(Cl)c1	43	n	29	n	n	n
CCOc1ccccc1N1CCN(S(=O)(=O)c2ccc(Cl)s2)CC1	34.8	n	16.6	n	n	n
COCc1cc(=O)n2[nH]c(-c3ccccc3)cc2n1	n	n	23	n	n	n
CCn1c(C(=O)Nc2ccccc2C(=O)OC)cc2sc(Cl)cc21	x	n	x	x	x	x
COc1cc(OC)c(OC)cc1/C=N/N(C)c1ccccc1	n	n	n	u	n	n
CN1CCC(NC(=O)Nc2ccc(Br)cc2)CC1	n	n	n	n	n	n
CCC(=O)Nc1cccc(C(=O)/C=C/c2ccccc2)c1	n	n	25.2	n	n	n
COc1cccc2cc(-c3ccccc3)c(=O)oc12	104	n	48	u	u	n
O=C(Nc1ccc(Cl)cc1)O/N=C(\c1ccccc1)c1ccccn1	n	n	21	n	n	n
COc1ccc(OC)c(/C=C/c2ccc3cccc(O)c3n2)c1	89	x	59	x	n	n
O=c1c2cc(N3CCOCC3)ccc2[nH]c(=S)n1Cc1cccc(Cl)c1	n	n	n	n	n	n
COc1ccc(C(c2c(O)cc(C)n(Cc3ccco3)c2=O)N2CCCCC2)cc1OC (stereo not given)	x	n	x	x	x	x
O=C(NCc1ccccc1Cl)C1CCCN(c2nc3ccccc3n3cccc23)C1 (stereo not given)	x	n	x	x	x	x
COc1ccc(-c2ccccc2NC(=O)C2CCCN(Cc3ccc(C)o3)C2)cc1 (stereo not given)	n	n	n	n	n	x
COc1cc(CNC23CC4CC(CC(C4)C2)C3)ccc1OCc1ccccc1	n	n	n	n	n	n
SMILES	Shiga toxin inh	Tb PYK inh	CHX counter	RE007 growth inh	LmPK inhibitor	Giardia FBPA inh
O=C(NC1CCCCC1)C1COc2ccccc2O1 (stereo not given)	x	n	x	n	x	x
CCOC(=O)c1[nH]c(C)c(C(=O)C(C)C)c1C	n	n	17	n	n	n
O=C(Nc1nnc(SCC(=O)N2CCCc3ccccc32)s1)c1ccccc1	41	n	34	n	n	n
CCN1CCN(c2ccc(NC(=O)C(C)C)cc2Cl)CC1	n	n	n	n	n	n
C=C(C)CNC(=S)Nc1nc2c(cc1C(=O)OCC)CCCC2	+	n	n	n	n	n
Cc1cc(C)c2cc(C(=O)Nc3ccc4c(c3)OCO4)[nH]c2c1	n	n	n	n	n	n
CCCN1C=CC(=C2C(=O)c3ccccc3C2=O)C=C1	n	u	n	u	14µM	n
O=C(COC(=O)Cn1cc(C(F)(F)F)ccc1=O)Nc1ccccc1	x	n	x	n	x	x
COc1ccc(N2CCN(CC(O)COc3ccc(C(C)C)c(C)c3)CC2)cc1 (stereo not given)	x	n	x	x	x	x
CCN1CCN(c2nc(Nc3ccccc3F)nc(N)c2[N+](=O)[O-])CC1	n	n	n	n	n	n
CC(C)(C)c1ccc(C(=O)N/N=C/c2ccc(OCCCF)cc2)cc1	n	n	n	n	n	n
O=C(CSc1nnnn1-c1ccccc1Cl)Nc1ccc2c(c1)OCCO2	84	n	46	n	n	n
CCN(CC)C(=O)c1ccc(COc2ccccc2Cl)o1	n	n	21	n	n	n
CCNC(=O)Oc1ccc[nH]c1=O	n	n	n	x	n	3.97µM
Cc1ccc(C2CN(C)C3(C(=O)Nc4ccccc43)C23COc2ccccc2C3=O)cc1 (stereo not given)	n	n	n	n	n	n
COCC(C)n1c(C)cc(C(=O)COC(=O)c2ccc3c(c2)NC(=O)CS3)c1C (stereo not given)	n	n	n	n	n	n
Cc1nn(-c2cccc(Cl)c2)c(Cl)c1/C=N/NC(=O)c1cccnc1	n	n	17.0	n	n	n
Cc1csc2nc(-c3ccc(NS(=O)(=O)c4cc(F)ccc4F)cc3)cn12	x	n	x	x	x	x
CCOC(=O)c1cc(S(=O)(=O)Nc2ccccc2OCC)[nH]n1	x	n	x	x	x	x
O=CN1CCN(C(=O)c2cc3cc(Cl)ccc3[nH]2)CC1	x	n	n	n	n	n
O=C(Nc1ccc(SC(F)F)cc1)C1=COCCO1	70.4	n	34.0	n	n	n
CCSc1nsc(NC(=O)Nc2cccc(F)c2)n1	x	n	39	n	n	n
Cc1nc(NC(C)C)c2cnn(CCc3ccccc3)c2n1	n	n	19	n	n	n
Cc1ccc(Nc2nnc(-c3ccncc3)s2)c(Br)c1	n	n	27	n	n	n
Cc1ccc(OCC(=O)Nc2cccc(C(=O)OCc3cc(=O)n4nc(C)sc4n3)c2)cc1	x	n	x	x	x	x
SMILES	Shiga toxin inh	Tb PYK inh	CHX counter	RE007 growth inh	LmPK inhibitor	Giardia FBPA inh
COc1ccc(Cl)cc1C(=O)O/N=C(\N)c1ccccn1	60	n	41	n	n	n
O=C(CSc1nnc(NC(=O)c2ccccc2Cl)s1)Nc1ccc2c(c1)oc1ccccc12	54	x	34	x	n	n
CN(C)S(=O)(=O)N1CCC(Oc2ccc(C(=O)NC3CCCCC3)cc2)CC1	n	n	n	n	n	n
O=C(Nc1ccc(N2CCN(C(=O)c3ccccc3)CC2)cc1)c1ccc2c(c1)OCCO2	61.7	n	55.3	n	n	x
Cc1cc(C(=O)N2CCN(S(C)(=O)=O)CC2)sc1-c1ccccc1	n	n	n	n	n	n
CCCNc1nc(C)nc2c1cnn2CCc1ccccc1	n	n	19	n	n	n
O=C(Nc1c2c(nn1-c1ccc(Cl)cc1)CS(=O)(=O)C2)c1cccc(Cl)c1	x	n	x	x	x	x
Cc1ccc(NC(=O)C2CCCN(c3nnc(C)c4c(C)n(-c5ccccc5)nc34)C2)c(Cl)c1 (stereo not given)	x	n	x	x	x	x

Screening results as filed in PubChem BioAssay.
